# In the supplement of paper PMC8728848:
# About 410 targets per protein were measured; listed, in parts, are those with the strongest signals and a random draw of the rest.
# Legend:
# Assay in all cases: glycan array binding signal (z-score within array); higher = stronger binding
# Conditions in all cases: glycan notation: IUPAC condensed, linker removed
# [1] = target: Fuc(a1-2)Gal
# Summary of the method: (§1)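 Glycan array binding is given as a within-array Z-score, which can be read as non-binding when negative. The arrays, 3228 of them, came from the Consortium for Functional Glycomics database and were retained only where the protein sequence was available. Z-scores were averaged across arrays of the same protein sequence at different concentrations or buffers and across linkers.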
# [2] = target: Fuc(a1-2)Gal(b1-4)GlcNAc(b1-2)Man(a1-3)[Fuc(a1-2)Gal(b1-4)GlcNAc(b1-2)Man(a1-6)]Man(b1-4)GlcNAc(b1-4)[Fuc(a1-6)]GlcNAc
# Summary of the method: as §1
# [3] = target: Fuc(a1-2)Gal(b1-4)GlcNAc(b1-6)GalNAc
# Summary of the method: as §1
# [4] = target: Fuc(a1-2)Gal(b1-4)[Fuc(a1-3)]GlcNAc(b1-3)Gal(b1-4)[Fuc(a1-3)]GlcNAc(b1-3)Gal(b1-4)[Fuc(a1-3)]GlcNAc
# Summary of the method: as §1
# [5] = target: Fuc(a1-2)Gal6S(b1-3)GlcNAc6S
# Summary of the method: as §1
# [6] = target: Fuc(a1-2)[Gal(a1-3)]Gal(b1-3)GlcNAc
# Summary of the method: as §1
# [7] = target: Fuc(a1-2)[Gal(a1-3)]Gal(b1-4)GlcNAc
# Summary of the method: as §1
# [8] = target: Fuc(a1-2)[Gal(a1-3)]Gal(b1-4)GlcNAc(b1-2)Man(a1-3)[Fuc(a1-2)[Gal(a1-3)]Gal(b1-4)GlcNAc(b1-2)Man(a1-6)]Man(b1-4)GlcNAc(b1-4)[Fuc(a1-6)]GlcNAc
# Summary of the method: as §1
# [9] = target: Fuc(a1-2)[GalNAc(a1-3)]Gal(b1-4)GlcNAc(b1-2)Man(a1-3)[Fuc(a1-2)[GalNAc(a1-3)]Gal(b1-4)GlcNAc(b1-2)Man(a1-6)]Man(b1-4)GlcNAc(b1-4)GlcNAc
# Summary of the method: as §1
# [10] = target: Fuc(a1-3)[Gal(b1-4)]GlcNAc(b1-6)[Gal(b1-3)GlcNAc(b1-3)]Gal(b1-4)Glc
# Summary of the method: as §1
# [11] = target: Gal(a1-3)Gal(b1-4)GlcNAc(b1-2)Man(a1-3)[Gal(a1-3)Gal(b1-4)GlcNAc(b1-2)Man(a1-6)]Man(b1-4)GlcNAc(b1-4)GlcNAc
# Summary of the method: as §1
# [12] = target: Gal(a1-3)Gal(b1-4)GlcNAc(b1-3)GalNAc
# Summary of the method: as §1
# [13] = target: Gal(b1-2)Gal
# Summary of the method: as §1
# [14] = target: Gal(b1-3)Gal
# Summary of the method: as §1
# [15] = target: Gal(b1-3)GlcNAc
# Summary of the method: as §1
# [16] = target: Gal(b1-3)GlcNAc(b1-3)Gal(b1-4)GlcNAc
# Summary of the method: as §1
# [17] = target: Gal(b1-3)GlcNAc(b1-3)Gal(b1-4)GlcNAc(b1-3)Gal(b1-4)GlcNAc(b1-2)[Gal(b1-3)GlcNAc(b1-3)Gal(b1-4)GlcNAc(b1-3)Gal(b1-4)GlcNAc(b1-6)]Man(a1-6)[Gal(b1-3)GlcNAc(b1-3)Gal(b1-4)GlcNAc(b1-3)Gal(b1-4)GlcNAc(b1-2)Man(a1-3)]Man(b1-4)GlcNAc(b1-4)[Fuc(a1-6)]GlcNAc
# Summary of the method: as §1
# [18] = target: Gal(b1-3)[Fuc(a1-4)]GlcNAc
# Summary of the method: as §1
# [19] = target: Gal(b1-3)[Fuc(a1-4)]GlcNAc(b1-2)Man
# Summary of the method: as §1
# [20] = target: Gal(b1-3)[GlcNAc(b1-6)]GalNAc
# Summary of the method: as §1
# [21] = target: Gal(b1-4)GlcNAc
# Summary of the method: as §1
# [22] = target: Gal(b1-4)GlcNAc(b1-2)Man(a1-3)[GlcNAc(b1-4)][Gal(b1-4)GlcNAc(b1-2)Man(a1-6)]Man(b1-4)GlcNAc(b1-4)GlcNAc
# Summary of the method: as §1
# [23] = target: Gal(b1-4)GlcNAc(b1-2)[Gal(b1-4)GlcNAc(b1-4)]Man(a1-3)[Gal(b1-4)GlcNAc(b1-2)[Gal(b1-4)GlcNAc(b1-6)]Man(a1-6)]Man(b1-4)GlcNAc(b1-4)GlcNAc
# Summary of the method: as §1
# [24] = target: Gal(b1-4)GlcNAc(b1-3)Gal(b1-4)Glc
# Summary of the method: as §1
# [25] = target: Gal(b1-4)GlcNAc(b1-3)Gal(b1-4)GlcNAc(b1-3)[Gal(b1-4)GlcNAc(b1-3)Gal(b1-4)GlcNAc(b1-6)]GalNAc
# Summary of the method: as §1
# [26] = target: Gal(b1-4)GlcNAc(b1-3)GalNAc
# Summary of the method: as §1
# [27] = target: Gal3S(b1-3)GalNAc
# Summary of the method: as §1
# [28] = target: Gal3S(b1-4)Glc
# Summary of the method: as §1
# [29] = target: Gal3S(b1-4)[Fuc(a1-3)]GlcNAc6S
# Summary of the method: as §1
# [30] = target: Gal3S6S(b1-4)GlcNAc6S
# Summary of the method: as §1
# [31] = target: Gal6S(b1-3)GlcNAc6S
# Summary of the method: as §1
# [32] = target: GalNAc(a1-3)Gal
# Summary of the method: as §1
# [33] = target: Glc(a1-6)Glc(a1-6)Glc(a1-6)Glc
# Summary of the method: as §1
# [34] = target: GlcNAc(a1-4)Gal(b1-4)GlcNAc(b1-3)Gal(b1-4)[Fuc(a1-3)]GlcNAc(b1-3)Gal(b1-4)[Fuc(a1-3)]GlcNAc
# Summary of the method: as §1
# [35] = target: GlcNAc(b1-2)Gal(b1-3)GalNAc
# Summary of the method: as §1
# [36] = target: GlcNAc(b1-2)[GlcNAc(b1-4)]Man(a1-3)[GlcNAc(b1-4)][GlcNAc(b1-2)[GlcNAc(b1-6)]Man(a1-6)]Man(b1-4)GlcNAc(b1-4)[Fuc(a1-6)]GlcNAc
# Summary of the method: as §1
# [37] = target: GlcNAc(b1-2)[GlcNAc(b1-6)]Man(a1-6)[GlcNAc(b1-2)Man(a1-3)]Man(b1-4)GlcNAc(b1-4)[Fuc(a1-6)]GlcNAc
# Summary of the method: as §1
# [38] = target: GlcNAc(b1-2)[GlcNAc(b1-6)]Man(a1-6)[GlcNAc(b1-4)][GlcNAc(b1-2)Man(a1-3)]Man(b1-4)GlcNAc(b1-4)GlcNAc
# Summary of the method: as §1
# [39] = target: GlcNAc(b1-3)Gal(b1-4)GlcNAc(b1-3)Gal(b1-4)GlcNAc(b1-3)Gal(b1-4)GlcNAc(b1-3)Gal(b1-4)GlcNAc(b1-2)Man(a1-3)[GlcNAc(b1-3)Gal(b1-4)GlcNAc(b1-3)Gal(b1-4)GlcNAc(b1-3)Gal(b1-4)GlcNAc(b1-3)Gal(b1-4)GlcNAc(b1-2)Man(a1-6)]Man(b1-4)GlcNAc(b1-4)[Fuc(a1-6)]GlcNAc
# Summary of the method: as §1
# [40] = target: GlcNAc(b1-3)Gal(b1-4)GlcNAc(b1-3)Gal(b1-4)GlcNAc(b1-3)Gal(b1-4)GlcNAc(b1-3)Gal(b1-4)GlcNAc(b1-2)[GlcNAc(b1-3)Gal(b1-4)GlcNAc(b1-3)Gal(b1-4)GlcNAc(b1-3)Gal(b1-4)GlcNAc(b1-3)Gal(b1-4)GlcNAc(b1-6)]Man(a1-6)[GlcNAc(b1-3)Gal(b1-4)GlcNAc(b1-3)Gal(b1-4)GlcNAc(b1-3)Gal(b1-4)GlcNAc(b1-3)Gal(b1-4)GlcNAc(b1-2)Man(a1-3)]Man(b1-4)GlcNAc(b1-4)[Fuc(a1-6)]GlcNAc
# Summary of the method: as §1
# [41] = target: GlcNAc(b1-3)Gal(b1-4)GlcNAc(b1-6)[Gal(b1-3)]GalNAc
# Summary of the method: as §1
# [42] = target: Man(b1-4)GlcNAc
# Summary of the method: as §1
# [43] = target: Neu5Ac(a2-3)Gal(b1-3)GlcNAc(b1-3)Gal(b1-4)GlcNAc
# Summary of the method: as §1
# [44] = target: Neu5Ac(a2-3)Gal(b1-3)[Fuc(a1-4)]GlcNAc(b1-3)Gal(b1-4)[Fuc(a1-3)]GlcNAc
# Summary of the method: as §1
# [45] = target: Neu5Ac(a2-3)Gal(b1-4)GlcNAc(b1-2)Man
# Summary of the method: as §1
# [46] = target: Neu5Ac(a2-3)Gal(b1-4)GlcNAc(b1-2)[Neu5Ac(a2-3)Gal(b1-4)GlcNAc(b1-4)]Man(a1-3)[GlcNAc(b1-4)][Neu5Ac(a2-3)Gal(b1-4)GlcNAc(b1-4)Man(a1-6)]Man(b1-4)GlcNAc(b1-4)GlcNAc
# Summary of the method: as §1
# [47] = target: Neu5Ac(a2-3)Gal(b1-4)GlcNAc(b1-3)Gal
# Summary of the method: as §1
# [48] = target: Neu5Ac(a2-3)Gal(b1-4)GlcNAc(b1-3)Gal(b1-4)GlcNAc(b1-2)Man(a1-3)[Neu5Ac(a2-3)Gal(b1-4)GlcNAc(b1-3)Gal(b1-4)GlcNAc(b1-2)Man(a1-6)]Man(b1-4)GlcNAc(b1-4)GlcNAc
# Summary of the method: as §1
# [49] = target: Neu5Ac(a2-3)Gal(b1-4)GlcNAc(b1-3)[Neu5Ac(a2-3)Gal(b1-4)GlcNAc(b1-6)]GalNAc
# Summary of the method: as §1
# [50] = target: Neu5Ac(a2-3)[GalNAc(b1-4)]Gal(b1-4)GlcNAc
# Summary of the method: as §1
# [51] = target: Neu5Ac(a2-3)[GalNAc(b1-4)]Gal(b1-4)GlcNAc(b1-3)GalNAc
# Summary of the method: as §1
# [52] = target: Neu5Ac(a2-6)Gal(b1-4)GlcNAc(b1-2)Man(a1-6)[Gal(b1-4)GlcNAc(b1-2)Man(a1-3)]Man(b1-4)GlcNAc(b1-4)GlcNAc
# Summary of the method: as §1
# [53] = target: Neu5Ac(a2-8)Neu5Ac(a2-3)[GalNAc(b1-4)]Gal(b1-4)Glc
# Summary of the method: as §1
# [54] = target: Neu5Ac9Ac(a2-6)Gal(b1-4)GlcNAc
# Summary of the method: as §1
# [55] = target: Neu5Gc(a2-3)Gal(b1-3)GlcNAc
# Summary of the method: as §1
binder,measurement,setting,value
"Tp0751, 83732 (protein) MSYYHHHHHHLESTSLYKKAGFQHGHVPPRRIPPHDTFGALPTAALPSNARDTAAHPSDTADNTSGSSTTTDPRSHGNAPPAPVGGAAQTHTQPPVQTAMRIALWNRATHGEQGALQHLLAGLWIQTEISPNSGDIHPLLFFDREHAEITFSRASVQEIFLVDSAHTHRKTVSFLTRNTAISSIRRRLEVTFESHEVIHVRAVEDVARLKIGSTSMWDGQYTRYHAGPASAPSP",glycan array binding signal (z-score),[1],-0.265
same,glycan array binding signal (z-score),[2],1.64
same,glycan array binding signal (z-score),[3],-0.071
same,glycan array binding signal (z-score),[4],0.013
same,glycan array binding signal (z-score),[5],1.11
same,glycan array binding signal (z-score),[6],1.77
same,glycan array binding signal (z-score),[7],0.066
same,glycan array binding signal (z-score),[8],-0.276
same,glycan array binding signal (z-score),[9],0.638
same,glycan array binding signal (z-score),[10],0.413
same,glycan array binding signal (z-score),[11],0.262
same,glycan array binding signal (z-score),[12],-0.025
same,glycan array binding signal (z-score),[13],2.31
same,glycan array binding signal (z-score),[14],0.017
same,glycan array binding signal (z-score),[15],-0.323
same,glycan array binding signal (z-score),[16],-0.382
same,glycan array binding signal (z-score),[17],-0.07
same,glycan array binding signal (z-score),[18],-0.004
same,glycan array binding signal (z-score),[19],-0.163
same,glycan array binding signal (z-score),[20],-0.373
same,glycan array binding signal (z-score),[21],0.21
same,glycan array binding signal (z-score),[22],-0.493
same,glycan array binding signal (z-score),[23],0.31
same,glycan array binding signal (z-score),[24],-0.441
same,glycan array binding signal (z-score),[25],1.78
same,glycan array binding signal (z-score),[26],-0.427
same,glycan array binding signal (z-score),[27],3.13
same,glycan array binding signal (z-score),[28],5.83
same,glycan array binding signal (z-score),[29],1.94
same,glycan array binding signal (z-score),[30],2.54
same,glycan array binding signal (z-score),[31],2.18
same,glycan array binding signal (z-score),[32],-0.699
same,glycan array binding signal (z-score),[33],1.24
same,glycan array binding signal (z-score),[34],1.63
same,glycan array binding signal (z-score),[35],-0.378
same,glycan array binding signal (z-score),[36],-0.299
same,glycan array binding signal (z-score),[37],0.781
same,glycan array binding signal (z-score),[38],-0.584
same,glycan array binding signal (z-score),[39],-0.326
same,glycan array binding signal (z-score),[40],-0.088
same,glycan array binding signal (z-score),[41],-0.81
same,glycan array binding signal (z-score),[42],-0.599
same,glycan array binding signal (z-score),[43],0.058
same,glycan array binding signal (z-score),[44],0.658
same,glycan array binding signal (z-score),[45],6.75
same,glycan array binding signal (z-score),[46],-0.386
same,glycan array binding signal (z-score),[47],-0.332
same,glycan array binding signal (z-score),[48],0.542
same,glycan array binding signal (z-score),[49],-0.246
same,glycan array binding signal (z-score),[50],-0.76
same,glycan array binding signal (z-score),[51],0.098
same,glycan array binding signal (z-score),[52],-0.478
same,glycan array binding signal (z-score),[53],-0.022
same,glycan array binding signal (z-score),[54],-0.145
same,glycan array binding signal (z-score),[55],0.052
